Drawing on PubChem BioAssay AID651813 (National Center for Advancing Translational Sciences (NCATS), 2012), this text covers Potency and max response for 26 compounds.

The whole screen tested about 2,100 compounds, of which about 1,100 (52%) were called active. Not shown: some 27% with an inconclusive outcome. The call rests on the fitted dose curve; in most records, active means well fitted inhibition curve with a large enough effect; inconclusive means small, poorly fitted or top-dose-only effect; inactive means no such curve, though single readings can be large or run the other way. The set was probably picked from earlier hits. The list shows a part of the results.
Potency means the concentration at half of the fitted maximal effect.

Chain of DNA dC->dU-editing enzyme APOBEC-3G (Homo sapiens) (Q9HC16 whole entry, looked up): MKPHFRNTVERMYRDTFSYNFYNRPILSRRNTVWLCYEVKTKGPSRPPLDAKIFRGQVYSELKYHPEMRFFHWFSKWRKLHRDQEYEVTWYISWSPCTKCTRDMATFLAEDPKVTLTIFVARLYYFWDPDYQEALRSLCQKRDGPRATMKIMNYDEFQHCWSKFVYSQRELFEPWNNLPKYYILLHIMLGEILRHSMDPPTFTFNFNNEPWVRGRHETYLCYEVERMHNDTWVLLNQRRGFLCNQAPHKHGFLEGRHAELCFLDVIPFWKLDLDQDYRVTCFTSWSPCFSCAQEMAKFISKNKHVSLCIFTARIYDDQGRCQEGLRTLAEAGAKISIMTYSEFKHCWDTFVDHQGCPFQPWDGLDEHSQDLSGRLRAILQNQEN

In the assay the target is DNA dC->dU-editing enzyme APOBEC-3G (Homo sapiens) (UniProt Q9HC16). Put plainly: qHTS for inhibitors of Vif-A3G interactions: Cherry picks counterscreen.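 Further: hits raise yellow fluorescence by blocking Vif-driven A3G-eYFP degradation; nearly all actives have a fitted effect of over 70% in size.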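 On max response: max response given as percent of control signal.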 To be noted: HeLa A3G-eYFP + Vif (tagged APOBEC3G with the HIV-1 protein that degrades it), eYFP fluorescence, 24 h. In short, it runs like this:
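Readout is eYFP fluorescence (488 nm excitation, 500-530 nm emission) measured on Acumen Explorer after 24 h compound exposure, several concentrations, at 37 deg C. Cells: HeLa stably co-expressing Vif and C-terminally eYFP-tagged A3G; MG132 positive control.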
`CN(C)c1ccc(/C=C2/C[N+](C)(C)C/C(=C/c3ccc(N(C)C)cc3)C2=O)cc1`: the Potency was 8.2 µM (active). With `COc1ccc(CN2C(=O)C(C)Nc3ncnc(N4CCc5ccccc5C4)c32)cc1` (stereo unspecified), the Potency was 3.53 µM (active). As for `COc1ccc(/C=C(/C(=O)c2cccs2)N2C=CC=CC2=C(C#N)C#N)cc1`, the Potency was 15.8 µM (active). Consider `CCc1ccc(NC(=O)c2sc3nc(C)c(C(=O)Nc4ccc(C)cc4C)c(-c4ccco4)c3c2N)cc1`, for which the Potency was 23.1 µM (active).

Consider `CCOc1ccc(S(=O)(=O)Nc2cc3c(C(=O)OC)c(COC)oc3c3ccccc23)cc1`, for which the Potency is 0.461 µM (active). For `COc1ccc(OC)c2sc(NC(=O)CCS(=O)(=O)c3ccccc3)nc12`, the max response was -5.13% (inactive). On to `Cc1ccc2nc(/C(C#N)=C/c3ccc(-c4ccc(F)cc4F)o3)[nH]c2c1`, for which the Potency is 1.64 µM (active). As for `Cc1ccc(-n2nc3c(N4CCCC(C(=O)NCc5ccccc5C)C4)nnc(C)c3c2C)cc1` (stereo unspecified), the max response was -1.78% (inactive). For the compound `COc1cc(/C=C(/C#N)c2nc3ccccc3[nH]2)ccc1OC(=O)c1ccco1`, the max response is 51.6% (inactive). In the case of `CC(=O)Oc1cccc(N2C(=O)c3cccc4c([N+](=O)[O-])ccc(c34)C2=O)c1`, the Potency is 15.8 µM (active). As for `COC(=O)c1sc(N)c(C(=O)OC)c1COC(=O)c1c(C)noc1C`, the Potency was 4.98 µM (active). For the compound `CCOC(=O)C1CCCN(C(=O)c2ccc3nc(-c4cccc(OC)c4)oc3c2)C1` (stereo unspecified), the Potency was 7.04 µM (active). Take `N#C/C(=C\c1cccc(O)c1)c1nc2ccccc2o1`: the Potency was 7.04 µM (active). Turning to `CC1CCCCC1NC(=O)/C(C#N)=C/C=C/c1ccccc1[N+](=O)[O-]` (stereo unspecified), the Potency was 14 µM (active).

For `COc1ccc2c(Cl)c(C(=O)N/N=C3\CCCC(=O)C3)sc2c1`, the Potency is 12.5 µM (active). The same measure, in the same setting: the figure for `O=C1c2ccccc2C(=O)c2cc(N3CCCCC3)ccc21` is 6.27 µM (active); for `CC[N+](C)(C(=O)O)/C(=C\c1ccccc1)c1ccnc2ccccc12` (stereo unspecified) it is 16.4 µM (active); for `O=C(N/N=C/c1cccc2ccccc12)c1n[nH]c2c1CCCC2` it is 3.53 µM (active). For `CC12CC3CC(C)(C1)CC(C(=O)NC(=S)N1CCOCC1)(C3)C2`, the max response is -26.4% (inactive). On to `Cc1cc(N)cc(C)c1-c1c(Br)cc(N)cc1Br`, for which the Potency was 8.86 µM (active).

Consider `Cc1cc(C)c(N2C(=O)CC(Sc3ccccc3N)C2=O)c(C)c1` (stereo unspecified), for which the Potency was 17.7 µM (active). In the case of `Cc1ccc(N=Cc2c(O)n(-c3nccs3)c(=O)c3ccccc23)c(C)c1`, the max response was -1.11% (inactive). On to `O=C(N/N=C/c1ccc2c(c1)OCO2)c1cc(-c2ccncc2)nc2ccccc12`, for which the Potency is 5.59 µM (active).

In the case of `NC(=O)C1CCN(c2nc3ccccc3nc2NS(=O)(=O)c2ccc(Br)cc2)CC1`, the max response is -5.92% (inactive). As for `Brc1ccc2c(c1)C(c1cccnc1)=NNC(c1cccs1)=N2`, the Potency was 8.86 µM (active). Turning to `COc1cc(-c2noc(C)c2/C=C/c2ccc(OC(C)=O)cc2)cc(OC)c1OC`, the Potency is 0.627 µM (active).
